HTT ATP protect: Huntington cell model cytoprotection by ATP luminescence; PC12 HTT-Q103 induced, cytoprotection, ATP luminescence, 40 h; 230,000 tested, 0.14% active; AID 1471; Potency, µM (top dose mostly 56.4 µM), for the others: cytoprotection (ATP increase), actives largely listed as activators; also: potency is read from the fitted curve at half-maximal effect; % of control where 0% means no effect; nearly all actives have a fitted effect of over 45% in size
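Readout: ATPlite luminescence (ATP level). Model: stable PC12, inducible Htt exon1 Q103-GFP. Inducer: tebufenozide, 100 nM final. Compounds: dose series. No G418 in medium.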
IMPase Li cell: IMPase inhibition in cells with lithium potentiation | CHO-M1 cells, IP1 TR-FRET (IP-One), carbachol + lithium | Potency, µM (series often up to 59.4 µM), without a hit: at the top dose activity, negative = IMPase inhibition, usual class: inhibitors | 210,000 tested, 0.35% active | AID 1457;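 also: IP1 builds up when IMPase is blocked and the TR-FRET signal falls; potency is read from the fitted curve at half-maximal effect; plate controls were basal vehicle for no effect and high inhibitor control for full effect; nearly all actives have a fitted effect of over 50% in size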
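Steps: plate 2000 CHO-M1 cells per well and culture 16–30 h; add compound and lithium; incubate 30 min, 37C; add d2-IP1 tracer and Eu cryptate anti-IP1 antibody in lysis buffer; read after 10 min at room temperature.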
HttQ103 aggreg: mutant huntingtin aggregation inhibition; PC12 HttQ103-GFP aggregates, Acumen cytometry, 40 h; Potency, µM (series often up to 46.1 µM), inactives show at the highest dose activity change, negative = inhibition, most hits filed as inhibitors; 220,000 tested, 1.1% active; AID 1688; also: potency is read from the fitted curve at half-maximal effect; % is scaled to controls: 0 for no effect and ±100 for the full control effect; nearly all actives have a fitted effect of over 60% in size
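PC12 cells stably carrying ecdysone-inducible HTT exon 1 Q103–GFP were induced with tebufenozide (100 nM final) and treated with library compounds in titration. GFP aggregates in lysates were counted by laser scanning cytometry.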
ALDH1A1 inh: ALDH1A1 (human) enzyme inhibition; P00352; Purified ALDH1A1, NADH fluorescence, propionaldehyde substrate; Potency, µM (doses to about 75.3 µM), inactives show at the highest dose activity, negative = inhibition, usual class: inhibitors; 220,000 tested, 7.3% active; AID 1030; active = well fitted inhibition curve with a large enough effect, not every such curve was filed as active; inconclusive = small, poorly fitted or top-dose-only effect, or another doubt; inactive = no such curve, though single readings can be large or run the other way;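 also: potency is read from the fitted curve at half-maximal effect; plate controls were no enzyme wells and a reference inhibitor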
HPGD inh: HPGD (human) dehydrogenase inhibition; P15428; purified HPGD, NADH fluorescence kinetic, PGE2 substrate; Potency, µM, without a hit: top-dose activity change, negative = inhibition, most hits filed as inhibitors; 150,000 tested, 4.3% active; AID 894; active = well fitted inhibition curve with a large enough effect, not every such curve was filed as active; inconclusive = small, poorly fitted or top-dose-only effect, or another doubt; inactive = no such curve, though single readings can be large or run the other way; also: potency is read from the fitted curve at half-maximal effect; % is scaled to controls: 0 for no effect and ±100 for the full control effect
Target sequence (P15428 whole entry, looked up): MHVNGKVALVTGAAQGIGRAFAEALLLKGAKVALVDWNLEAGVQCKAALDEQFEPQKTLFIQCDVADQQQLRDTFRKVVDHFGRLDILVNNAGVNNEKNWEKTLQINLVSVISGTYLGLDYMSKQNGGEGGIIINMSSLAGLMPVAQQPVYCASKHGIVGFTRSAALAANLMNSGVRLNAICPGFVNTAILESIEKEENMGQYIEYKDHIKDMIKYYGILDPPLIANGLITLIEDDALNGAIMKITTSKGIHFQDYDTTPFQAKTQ
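NADH formation kinetics: reaction with 30 uM PGE2 and 1 mM NAD+ (final), 20 nM enzyme, Tris-HCl pH 8 with Tween 20, after 15 min compound preincubation at room temperature. Fluorescence change, last versus first of five reads.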
IMPase inh: membrane-permeable compound that blocks inositol monophosphatase | AID 901 | P97697 | inhibition (IP1 accumulation), % at 46.1 µM | CHO-M1 cells, IP1 accumulation, HTRF TR-FRET ratio | 120,000 tested, under 10 active; active = well fitted curve in the direction sought with a large enough effect in the signal ratio, not every such curve was filed as active; inconclusive = small, poorly fitted or top-dose-only effect, or a change in a side signal; inactive = no such curve, though single readings can be large or run the other way; the % refers to the signal ratio;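 also: cells stimulated with carbachol in lithium chloride buffer; plate controls were DMSO basal wells for no effect and reference inhibitor wells for full effect; higher means more IMPase inhibition seen as more IP1 and lower FRET ratio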
Target sequence (P97697 whole entry, looked up): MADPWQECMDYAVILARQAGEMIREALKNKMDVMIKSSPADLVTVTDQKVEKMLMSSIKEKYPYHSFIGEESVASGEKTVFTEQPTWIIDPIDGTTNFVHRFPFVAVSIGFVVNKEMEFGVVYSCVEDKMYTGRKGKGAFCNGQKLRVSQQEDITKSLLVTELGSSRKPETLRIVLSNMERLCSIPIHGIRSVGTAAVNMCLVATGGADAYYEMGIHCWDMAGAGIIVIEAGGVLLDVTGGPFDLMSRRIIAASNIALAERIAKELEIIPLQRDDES
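CHO-M1, 2000 cells/well, cultured 16–30 h; cpd up to 46 uM; carbachol (50 uM solution, stimulation buffer w/ 50 mM LiCl, pH 7.4), 30 min 37C; IP-One TR-FRET, 10 min RT; Ex 320/Em 665, 620; Hill-fit AC50.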
An asterisk follows results filed as active; ? = inconclusive; nt = no result given; ! = repeats disagree; [ ] = another dose, or the depositor's remark. An excerpt weighted towards active compounds, which were near 9.4% of everything screened. Unless noted, calls follow the shape of the dose curve; as a rule, active = well fitted curve in the direction sought with a large enough effect; inconclusive = small, poorly fitted or top-dose-only effect, or another doubt; inactive = no such curve, though single readings can be large; an effect the other way counts as inactive or inconclusive.

SMILES	HTT ATP protect	IMPase Li cell	HttQ103 aggreg	ALDH1A1 inh	HPGD inh	IMPase inh
CN(C)CCCO[C@H]1C([C@H](O)CO)O[C@@H]2OC(C)(C)O[C@@H]21 (stereo partly drawn)	nt	-1.4%	nt	3.8%	-10.4%	nt
CCC1CCCCN1S(=O)(=O)c1ccc(C(=O)Nc2nnc(-c3cccs3)o2)cc1 (stereo not drawn)	27.7%[10 µM]	1.7%	11.2µM*	-0.7%	-9.6%	-8.2
COc1cccc(/C=N/n2c(-c3cc(C)[nH]n3)n[nH]c2=S)c1OC	-6.4%[10 µM]	nt	-15.2%[9.22 µM]	nt	nt	nt
CC(C)Sc1nc2c(c(=O)n(C)c(=O)n2C)n1Cc1ccc(Cl)cc1	-27.6%	41.7%[38.3 µM]	-32.0%	8.91µM*	-8.8%	-1.5
CCCN(CCC)S(=O)(=O)c1ccc(C(=O)N2CCC(=O)c3ccccc32)cc1	-3.1%	14.7%[38.3 µM]	-17.2%	17.8µM*	-12.3%	12.6
COc1ccc(COC(=O)N/N=C2/C[C@@H](O)[C@@H](O)[C@@H]3[C@@H]4C(=O)N(c5cccc(Oc6ccccc6)c5)C(=O)[C@H]4CC[C@@H]23)cc1	-5.4%[10 µM]	nt	nt	-2.0%[13.5 µM]	nt	nt
CCCCCn1c(=O)[nH]c2cc(C(=O)NCCc3ccc(OC)c(OC)c3)ccc2c1=O	8.2%	-13.3%[38.3 µM]	-5.0%	-4.0%	-13.9%	-0.6
COCCn1c(=O)c(CCc2ccccc2)nc2cnc(OCc3ccccc3)nc21	-82.2%	10.6%	nt	25.1µM*	nt	nt
Cc1ccc(-n2c(=S)[nH]c3c(oc4ccccc43)c2=O)cc1	-22.7%[10 µM]	nt	-2.1%	7.9%	nt	?
CC(C)NC(=O)c1ccc2c(=O)n(Cc3ccco3)c(=S)[nH]c2c1	18.0%	-3.4%[38.3 µM]	4.6%	8.91µM*	-16.6%	-2.6
CC/C(=N/Nc1ccccc1)c1cnnc(-c2ccccc2)n1	-4.9%[10 µM]	8.8%	1.1%	10µM*	-19.0%	-1.8
C=CC[C@@H]1C=C[C@@H](O/N=C(/C)CCC(=O)OC[C@@H]2O[C@H](c3ccccc3)C=C[C@@H]2Oc2ccc(OC)cc2)[C@@H](CO)O1	?	nt	nt	2.6%[13.5 µM]	nt	nt
CCOC(=O)c1c(N)sc(N)c1C(=O)OCC	nt	12.9%	20.4%	1.78µM*	8.91µM*	nt
O=S(=O)(c1ccccc1F)N1CCN(CC(O)c2ccccc2)CC1 (stereo not drawn)	-16.4%	-0.7%	-2.6%	-4.4%	nt	nt
COc1ccc(CN(C)C2CCCCC2)cc1	-7.4%	29.2%[38.3 µM]	4.4%	-0.5%	-10.8%	0.7
COc1ccc(C2C(C(=O)N3CCCCC3)CC(=O)N2c2ccc(OC)cc2)cc1 (stereo not drawn)	-4.8%	5.0%[38.3 µM]	20.9%	14.1µM*	-8.9%	0.3
CN(C)/C=C/C(=O)c1cnc(-c2cccc(Cl)c2)s1	-27.1%	-1.8%	-4.5%	?	nt	nt
CO[C@@H]1COC(=O)[C@H](CCSC)NC(=O)C/C=C\[C@@H](C)COC(=O)[C@@H]2CCCN2C(=O)C/C=C\[C@H]1C	?	nt	nt	0.1%[13.5 µM]	nt	nt
COc1ccc(-c2nc3cnc(N4CCOCC4)nc3n(C3CC3)c2=O)cc1	-8.8%	-9.5%	nt	?	nt	nt
O=C(CCN1CCOCC1)c1ccccc1	15.3%	-3.3%[38.3 µM]	5.7%[9.22 µM]	0.316µM*	-23.3%	8.5
COc1ccc(NC(=O)C(=O)NCc2ccncc2)c(OC)c1	39.4%[10 µM]	-3.7%	-5.3%	10.5%	-13.4%	13.1
CCOc1ccc(NC(=O)N2CCC(NC(=O)C(Cc3ccc(OC)c(OC)c3)NC(C)=O)CC2)cc1 (stereo not drawn)	?	-23.4%[38.3 µM]	-4.0%	0.0562µM*	3.3%	1.4
O=[N+]([O-])c1nn(-c2ccc3c(c2)OCCO3)n(O)c1=NCc1ccc(F)cc1	-49.9%[10 µM]	9.3%	-12.3%	-1.4%	20µM*	nt
COc1ccc(CC(NC(C)=O)C(=O)NC2CCN(C(=O)NCc3ccccc3)CC2)cc1OC (stereo not drawn)	7.1%	-15.2%[38.3 µM]	-19.9%	1.0%	-6.9%	2.3
Cc1ccccc1OCC(=O)N1N=C(C(F)(F)F)CC1(O)C(C)(C)C (stereo not drawn)	-0.3%[10 µM]	20.1%	4.6%	14.1µM*	-10.6%	-0.4
CO/N=C(\C(=O)N[C@@H]1C(=O)N2C(C(=O)[O-])=C(C[n+]3cccc4c3CCC4)CS[C@H]12)c1csc(N)n1	24.0%	nt	13.7%	nt	nt	nt
CC(C)CO/N=C1/C[C@@H](O)[C@@H](O)[C@@H]2[C@@H]3C(=O)N(Cc4ccccc4)C(=O)[C@H]3CC[C@@H]12	2.82µM*	nt	nt	9.3%[13.5 µM]	nt	nt

Compound activity from PubChem.
